{"source": "the supplement of paper PMC8728848", "experiment_in_all_cases": "glycan array binding signal (z-score within array); higher = stronger binding", "settings_in_all_cases": "glycan notation: IUPAC condensed, linker removed", "key": {"GlcA(b1-3)Gal": {"tested_on": "GlcA(b1-3)Gal", "method_in_brief": "(§1)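 Arrays were curated from the Consortium for Functional Glycomics database, 3228 in total, and kept only where the protein sequence was available. Binding is expressed as a within-array Z-score. This score was averaged across arrays of the same protein sequence at different concentrations or buffers and across linkers, and negative values can be read as non-binding.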"}, "[1]": {"tested_on": "GalNAc(b1-3)Gal(a1-6)Gal(b1-4)Glc", "method_in_brief": "as §1"}, "GalNAc(b1-4)Gal(b1-4)Glc": {"tested_on": "GalNAc(b1-4)Gal(b1-4)Glc", "method_in_brief": "as §1"}, "[2]": {"tested_on": "GalNAc(a1-3)GalNAc(b1-3)Gal(a1-4)Gal(b1-4)Glc", "method_in_brief": "as §1"}, "Glc(a1-4)Glc": {"tested_on": "Glc(a1-4)Glc", "method_in_brief": "as §1"}, "Glc(a1-6)Glc(a1-6)Glc": {"tested_on": "Glc(a1-6)Glc(a1-6)Glc", "method_in_brief": "as §1"}, "Glc(b1-4)Glc": {"tested_on": "Glc(b1-4)Glc", "method_in_brief": "as §1"}, "Glc(b1-6)Glc": {"tested_on": "Glc(b1-6)Glc", "method_in_brief": "as §1"}, "GlcA(b1-3)GlcNAc": {"tested_on": "GlcA(b1-3)GlcNAc", "method_in_brief": "as §1"}, "GalNAc(a1-3)Gal": {"tested_on": "GalNAc(a1-3)Gal", "method_in_brief": "as §1"}, "GalNAc(b1-3)GlcNAc": {"tested_on": "GalNAc(b1-3)GlcNAc", "method_in_brief": "as §1"}, "GalNAc3S(b1-4)GlcNAc": {"tested_on": "GalNAc3S(b1-4)GlcNAc", "method_in_brief": "as §1"}, "[3]": {"tested_on": "Glc(a1-4)Glc(a1-4)Glc(a1-4)Glc", "method_in_brief": "as §1"}, "GalNAc(b1-6)GalNAc": {"tested_on": "GalNAc(b1-6)GalNAc", "method_in_brief": "as §1"}, "GalNAc(b1-3)GalNAc": {"tested_on": "GalNAc(b1-3)GalNAc", "method_in_brief": "as §1"}, "[4]": {"tested_on": "GalNAc(b1-4)GlcNAc(b1-3)GalNAc(b1-4)GlcNAc", "method_in_brief": "as §1"}, "GalNAc4S6S(b1-4)GlcNAc": {"tested_on": "GalNAc4S6S(b1-4)GlcNAc", "method_in_brief": "as §1"}, "[5]": {"tested_on": "GalNAc(b1-3)Gal(a1-4)Gal(b1-4)GlcNAc", "method_in_brief": "as §1"}, "[6]": {"tested_on": "GalNAc(b1-4)GlcNAc(b1-2)Man(a1-3)[GalNAc(b1-4)GlcNAc(b1-2)Man(a1-6)]Man(b1-4)GlcNAc(b1-4)GlcNAc", "method_in_brief": "as §1"}, "[7]": {"tested_on": "GlcA3S(b1-3)Gal(b1-4)GlcNAc(b1-2)Man", "method_in_brief": "as §1"}}, "note": "Many of the other results were omitted from the sample, so the strongest signals are more common in it than they were.", "data": [{"substance": "GspB (Streptococcus gordonii), Q939N5", "values": [{"measurement": "glycan array binding signal (z-score)", "setting": "GlcA(b1-3)Gal", "value": -0.677}]}, {"substance": "BambL (Burhholderia ambifaria), Q0B4G1", "values": [{"measurement": "glycan array binding signal (z-score)", "setting": "[1]", "value": -0.314}, {"measurement": "glycan array binding signal (z-score)", "setting": "GalNAc(b1-4)Gal(b1-4)Glc", "value": -0.316}]}, {"substance": "SiiE (Salmonella typhimurium), A0A0H3NVH0", "values": [{"measurement": "glycan array binding signal (z-score)", "setting": "[2]", "value": -1.13}, {"measurement": "glycan array binding signal (z-score)", "setting": "Glc(a1-4)Glc", "value": -0.099}]}, {"substance": "Epa22", "values": [{"measurement": "glycan array binding signal (z-score)", "setting": "[1]", "value": -0.822}]}, {"substance": "SpGH101 (Streptococcus pneumoniae), Q8DR60", "values": [{"measurement": "glycan array binding signal (z-score)", "setting": "Glc(a1-6)Glc(a1-6)Glc", "value": -0.103}, {"measurement": "glycan array binding signal (z-score)", "setting": "Glc(b1-4)Glc", "value": -0.147}, {"measurement": "glycan array binding signal (z-score)", "setting": "Glc(b1-6)Glc", "value": -0.186}, {"measurement": "glycan array binding signal (z-score)", "setting": "GlcA(b1-3)Gal", "value": -0.183}, {"measurement": "glycan array binding signal (z-score)", "setting": "GlcA(b1-3)GlcNAc", "value": 3.66}]}, {"substance": "AgI/II Vhelical-GFP (Streptococcus mutans)", "values": [{"measurement": "glycan array binding signal (z-score)", "setting": "GalNAc(a1-3)Gal", "value": -0.061}, {"measurement": "glycan array binding signal (z-score)", "setting": "GalNAc(b1-3)GlcNAc", "value": -0.152}, {"measurement": "glycan array binding signal (z-score)", "setting": "GalNAc3S(b1-4)GlcNAc", "value": -0.11}, {"measurement": "glycan array binding signal (z-score)", "setting": "[3]", "value": -0.13}, {"measurement": "glycan array binding signal (z-score)", "setting": "Glc(a1-6)Glc(a1-6)Glc", "value": -0.269}]}, {"substance": "Actinohivin (Actinomycete K97)", "values": [{"measurement": "glycan array binding signal (z-score)", "setting": "GalNAc(a1-3)Gal", "value": -0.192}, {"measurement": "glycan array binding signal (z-score)", "setting": "GalNAc(b1-6)GalNAc", "value": -0.188}]}, {"substance": "LcI (Legionella pneumophila)", "values": [{"measurement": "glycan array binding signal (z-score)", "setting": "GalNAc(b1-3)GalNAc", "value": -0.554}, {"measurement": "glycan array binding signal (z-score)", "setting": "[4]", "value": -0.365}, {"measurement": "glycan array binding signal (z-score)", "setting": "GalNAc4S6S(b1-4)GlcNAc", "value": -0.709}]}, {"substance": "AgI/IIC123-GFP (Streptococcus mutans)", "values": [{"measurement": "glycan array binding signal (z-score)", "setting": "[5]", "value": 1.61}, {"measurement": "glycan array binding signal (z-score)", "setting": "GalNAc(b1-4)Gal(b1-4)Glc", "value": -0.438}, {"measurement": "glycan array binding signal (z-score)", "setting": "[6]", "value": -0.272}, {"measurement": "glycan array binding signal (z-score)", "setting": "[7]", "value": 3.12}]}]}
